Reference: ChEMBL document CHEMBL1157539, “Thousands of chemical starting points for antimalarial lead identification” (Nature, 2010)

tested on: HepG2; assay: GSK_TCMDC: Percent inhibition of human HepG2 cell line. Test compounds present at 10uM.; format: functional

SMILES	Inhibition [%]
COc1cc2nc(NCCc3ccccc3)nc(NCc3nccs3)c2cc1OC	1
CCOc1cccc(C(=O)Nc2cccc(CN3CCCN(Cc4cccc(O)c4)CC3)c2)c1.O=C(O)C(F)(F)F	17
Cc1[nH]c(C)c(-c2ccc(Oc3cccc(Cl)c3)cc2)c(=O)c1Br	46
CN(C)c1cc(NC(=O)Nc2ccc(SC(F)(F)F)cc2)c2ccccc2n1	22
O=C(Nc1cc(C(F)(F)F)cc(C(F)(F)F)c1)NC(CCCN1CCC2(CC1)OCc1ccccc12)c1ccc(Cl)c(Cl)c1 (stereo not drawn)	26
CN1CCCC(CN2CCN(Cc3cccc(-c4cccc(-c5nc6ccccc6[nH]5)c4)c3)CC2)C1.O=C(O)C(F)(F)F (stereo not drawn)	45
NC1CCN(Cc2cccc(-c3ccc(-c4nc5ccccc5[nH]4)s3)c2)C1.O=C(O)C(F)(F)F (stereo not drawn)	36
CO/C(=C\C=C\c1cc2cc(Cl)c(Cl)cc2[nH]1)C(=O)Nc1ccc(NCCN(C)C)nc1.Cl	27
CCCNCc1ccc(-c2ccc(CN(C(=O)c3nn(-c4ccccc4)nc3C)C3CC3)cc2)nc1.O=C(O)C(F)(F)F	23
CCC(C)NC(=O)CN1CN(c2ccccc2)C2(CCN(C(=O)c3ccc4ccccc4c3)CC2)C1=O (stereo not drawn)	0
O=C(Nc1cccc(CN2CCCN(Cc3ccccc3)CC2)c1)c1ccc(Cl)c(Cl)c1.O=C(O)C(F)(F)F	23
COc1ccc(Nc2nccc(-c3ccc4ccnc(NCCCCN)c4c3)n2)cc1	15
Cc1ccc2c(OCCN3CCC(Cc4ccc5c(c4)NC(=O)CO5)CC3)cc(F)cc2n1.Cl	24
